Rows were chosen to be rich in hits. Some 1.5% of all compounds tested hit in one or more screens of this group.
EBV gp42 inh – EBV gp42 inhibition. Fluorescence polarization binding assay, mP read-out. inhibition, % (tested at 21.74 µM). hit rate 0.42% among 220,000. AID 1085; in the data active = inhibition above about 50%
E coli Lon inh – inhibitors of E. coli Lon protease | P0A9M0 | purified E. coli Lon protease, fluorescence polarization | inhibition, % at 7.94 µM | hit rate 0.42% among 360,000 | AID 602123; in the data active = inhibition above about 13%, passing the limit was not always enough
Target sequence (P0A9M0 whole entry, looked up): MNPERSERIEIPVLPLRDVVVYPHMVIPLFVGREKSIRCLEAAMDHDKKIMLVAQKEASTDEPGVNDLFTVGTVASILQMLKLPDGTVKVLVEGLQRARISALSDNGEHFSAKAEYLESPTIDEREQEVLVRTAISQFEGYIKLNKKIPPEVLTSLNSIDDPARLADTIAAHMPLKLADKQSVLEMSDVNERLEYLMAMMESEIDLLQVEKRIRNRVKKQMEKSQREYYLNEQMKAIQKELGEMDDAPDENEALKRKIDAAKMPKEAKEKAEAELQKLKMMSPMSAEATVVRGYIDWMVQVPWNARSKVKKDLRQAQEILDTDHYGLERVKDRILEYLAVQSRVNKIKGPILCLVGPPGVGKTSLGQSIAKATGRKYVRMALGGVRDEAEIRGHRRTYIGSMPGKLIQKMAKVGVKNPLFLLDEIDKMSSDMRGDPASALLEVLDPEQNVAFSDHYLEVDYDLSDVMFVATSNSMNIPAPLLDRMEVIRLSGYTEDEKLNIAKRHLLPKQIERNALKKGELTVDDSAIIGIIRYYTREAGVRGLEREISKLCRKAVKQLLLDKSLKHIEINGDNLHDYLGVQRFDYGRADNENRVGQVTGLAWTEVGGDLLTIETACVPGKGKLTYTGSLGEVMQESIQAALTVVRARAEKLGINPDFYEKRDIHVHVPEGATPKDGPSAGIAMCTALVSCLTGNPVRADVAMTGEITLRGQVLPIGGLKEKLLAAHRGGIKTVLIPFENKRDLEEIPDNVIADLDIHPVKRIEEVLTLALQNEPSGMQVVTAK
GLD-1 TGE inh – GLD-1-TGE RNA interaction inhibition (C. elegans); AID 2280; Q17339; purified GLD-1 + fluorescein TGE RNA, fluorescence polarization; inhibition, % at 5.96 µM; hit rate 0.44% among 320,000;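 active = percent inhibition above a per-plate cutoff, the plate mean of test compounds plus 3 SD, cut at about 30% in these data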
LANA-H2B inh – blocks KSHV LANA binding to histone H2A/H2B. cell-free LANA-H2A/H2B peptide, fluorescence polarization. inhibition, % (test concentration not listed). hit rate 0.6% among 320,000. Q9QR71; in the data active = inhibition mostly above about 10%, no sharp cut-off; inactive = mostly below about 6.7%
LANA DNA inh – KSHV C-LANA DNA binding inhibition. MBP-C-LANA/FAM-LBS DNA binding, fluorescence polarization. inhibition, % at 9 µM. hit rate 0.078% among 340,000. AID 504423;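 active = highest replicate inhibition at or above 60% at 9 µM, even if other replicates fall short; inactive = all replicates below 60% inhibition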
Keap1-Nrf2 PPI – inhibitors of human Keap1-Nrf2 protein-protein interaction | AID 504523 | hit rate 0.15% among 340,000 | inhibition, % at 9.4 µM | Keap1 Kelch-Nrf2 peptide fluorescence polarization, 1536-well; in the data active = inhibition above about 12%; inconclusive = no clear call, values can overlap the other calls; inactive = below about 7.3%;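 also: human Keap1 Kelch domain with fluorescein labeled Nrf2 9mer peptide probe; higher means more block of Keap1 binding to Nrf2 peptide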
eLon confirm – confirmation of E. coli Lon protease inhibitors | purified E. coli Lon, fluorescence polarization | shares compounds with E coli Lon inh | inhibition, % at 7.94 µM | hit rate 31% among 1,400; in the data active = inhibition above about 16%
A number is an active result; - = inactive; ? = inconclusive; . = no result given; + = active, no number.

SMILES | EBV gp42 inh | E coli Lon inh | GLD-1 TGE inh | LANA-H2B inh | LANA DNA inh | Keap1-Nrf2 PPI | eLon confirm
CCn1cc(CN2CCC(n3nccc3NC(=O)c3ccccc3C)CC2)c(C)n1 | . | 45 | - | - | - | - | -
COc1ccc2c(c1O)Cc1ccccc1C2=O | - | 34.0 | - | - | - | - | 22.3
O=C(c1ccco1)[C@@H]1[C@@H]2C(=O)N(c3ccccc3)C(=O)[C@@H]2C2c3ccccc3C=CN21 (stereo partly specified) | . | 24 | 69 | - | - | - | 33
Cc1cccc(N2C(=O)C(O)=C(C(=O)c3cccs3)C2c2ccc(F)cc2)n1 (stereo unspecified) | - | - | - | - | - | - | .
O=[N+]([O-])c1cccc(-c2ccc(/C=N/Nc3nc(N4CCCCC4)nc(N4CCCCC4)n3)o2)c1 | - | - | - | - | - | - | .
COc1ccc(-c2nnn3c2nc(NCc2ccccc2)c2ccccc23)cc1 | - | - | - | - | - | - | .
CCn1nc(C)c(CNC(=O)Nc2ccc3c(c2)OCO3)c1C | - | - | - | - | - | - | .
OC(C#Cc1ccccn1)c1cccs1 (stereo unspecified) | - | 30.3 | - | - | - | - | -
COCCNC(=O)C1(C)CCCN(C(=O)c2cccc(OC(F)(F)F)c2)C1 (stereo unspecified) | . | - | . | . | . | . | .
COc1ccc(C(=O)CN2C(=O)NC(C)(c3ccccc3)C2=O)cc1OC (stereo unspecified) | - | - | - | - | - | - | .
CC1(C)CC=C(NNC(=O)c2cccnc2)C(=O)C1 | - | 21 | 67 | - | - | - | -
CCCCn1c(=NC(=O)c2cccnc2)c(C#N)cc2c(=O)n3cccc(C)c3nc21 | - | 24 | - | - | - | - | -
N#Cc1c(N2CCCC2)nc(N)c2c(N)nc(N3CCCC3)cc12 | - | 50.9 | - | - | - | - | -
Cc1c(C)c2ccc(OCC(=O)NCCc3c[nH]c4ccccc34)cc2oc1=O | . | - | . | . | . | . | .
O=C1CN(S(=O)(=O)c2cccc(Cl)c2Cl)CCN1 | . | 44 | . | . | - | - | -
O=C(c1ccc(Cl)cc1)[C@@H]1[C@@H]2C(=O)N(c3ccccc3)C(=O)[C@@H]2C2c3ccccc3C=NN21 (stereo partly specified) | - | - | - | - | - | - | .
CCCCc1ncc(CN2CCC(n3nccc3NC(=O)c3ccccc3Cl)CC2)[nH]1 | . | 19 | - | - | - | - | -
Cc1ccc(/C=C/C(=O)O)cc1S(=O)(=O)NC1CCS(=O)(=O)C1 (stereo unspecified) | - | 15.2 | - | - | - | - | -
CCCCn1c(NC(C)=O)c(C#N)c2nc3ccccc3nc21 | - | 23 | - | - | - | - | -
Cc1cccc(N2C(=O)C3CCCN3C2=S)c1C (stereo unspecified) | . | - | - | - | - | - | .
C[C@@H]1Cn2cnc(C(=O)NCc3ccc(CNC(=O)OC(C)(C)C)cc3)c2C(=O)N1 | . | - | . | . | . | . | .
FC(F)c1nc2ccccc2[nH]1 | - | - | - | - | - | - | .
C[C@H](NC(=O)C1CC(=O)N(c2ccc(F)cc2)C1)C(=O)N1CCCCC1 (stereo partly specified) | . | 20 | - | - | - | - | -
CC(=O)Nc1cccc2c1C(=O)N(c1cccc(C)c1)C2=O | - | - | - | - | - | - | .
O=C(c1ccc2c(c1)CCN2S(=O)(=O)c1ccccc1)N1CCN(c2ccccc2F)CC1 | . | 18 | - | . | - | - | -
SMILES | EBV gp42 inh | E coli Lon inh | GLD-1 TGE inh | LANA-H2B inh | LANA DNA inh | Keap1-Nrf2 PPI | eLon confirm
COc1ccc(NC(=O)Nc2nccs2)cc1 | - | 16 | - | - | - | - | -
CCOC(=O)c1ccc2c(c1)C1C=CCC1C(C(=O)OCC)N2 (stereo unspecified) | . | - | - | - | - | - | .
CSCC(C)N1CCC(Oc2cccc(C(=O)NCc3ccccn3)c2)CC1 (stereo unspecified) | . | 17.2 | - | - | - | - | -
Cc1ccc(N2C(=O)[C@@H]3[C@H](C2=O)[C@H]2C=C(C(=O)c4ccccc4)C=CN2[C@@H]3C(=O)c2ccc(Cl)cc2)cc1 | - | - | - | - | - | - | .
Cc1cccc(NC(=O)NCC(F)(F)F)n1 | - | 27 | - | - | - | - | -
O=C(C1CC(=O)N(c2ccc(F)cc2)C1)N1CCCCC1 (stereo unspecified) | . | - | - | - | - | - | .
Cc1cc(-c2csc(N)n2)c(C)n1C | - | 16.2 | - | - | - | - | -
COc1cc(/C=C/CN2CCN(Cc3ccc(C)o3)C(CCO)C2)ccc1O (stereo unspecified) | - | - | - | - | - | - | .
CN(Cc1ccc(Cl)cc1)C(CCc1ccccc1)C(=O)NC1CCCCC1 (stereo unspecified) | . | - | . | . | . | . | .
N#CC1=C(N)C(C#N)(C#N)C(c2cccnc2)C2CN(C(=O)OCc3ccccc3)CC=C12 (stereo unspecified) | - | - | - | - | - | - | .
Cc1sc2ncn(CC(=O)NCC(=O)N3CCN(c4ccccc4F)CC3)c(=O)c2c1C | . | 19.4 | - | - | - | - | -
O=C(c1ccc2c3c(cccc13)CC2)C1CCCN(C(=O)c2ccc[n+]([O-])c2)C1 (stereo unspecified) | - | - | - | - | - | - | .
Cc1cccc(C(=O)NN2S(=O)(=O)c3ccccc3S2(=O)=O)c1 | - | 16.8 | - | - | - | - | -
Nc1ccc2c(O)cc(S(=O)(=O)O)cc2c1 | . | 136.9 | . | . | - | - | -
O=C(Nc1cccc(O)c1)C1CCCN1C(=O)OCc1ccccc1 (stereo unspecified) | - | 17.8 | - | . | - | - | -
Nc1cccc2c(O)cc(S(=O)(=O)O)cc12 | . | 64.8 | . | . | 117.1 | ? | -
Cc1onc(-c2c(Cl)cccc2Cl)c1C(=O)N=C(N)N1CCCC1 | - | 32.9 | - | - | - | - | -
Oc1ccc(N=Cc2ccc(O)c(O)c2)cc1 | - | - | - | - | - | - | .
Cn1c(=O)c(NC2CCCCC2)c2c3c(cccc31)C(=O)c1ccccc1-2 | 139 | 118 | . | . | - | 53 | -
CC(=O)C1=C(O)C(=O)N(c2ccc(Br)cn2)C1c1ccc(F)cc1 (stereo unspecified) | - | 28 | - | - | - | - | -
CCc1ccc(NC(=O)c2cccc(NC3=NC4CS(=O)(=O)CC4S3)c2)cc1 (stereo unspecified) | . | 24 | - | - | - | - | -
Cc1cccc(N2C(=O)c3cccc4cccc(c34)C2=O)c1 | . | - | - | - | - | - | .
Cc1cccc(OCC(O)CN2C(C)(C)CC(O)CC2(C)C)c1 (stereo unspecified) | - | 14.4 | - | - | - | - | -
Cn1c(NC2CCCCC2)cc(=O)n(C)c1=O | . | 27 | - | - | - | - | -
COc1ccc2nc(SCC(=O)N3CCCCC3)c(C#N)cc2c1 | - | - | - | - | - | - | .
O=C(CN1CCOC1=O)N1CCCC(N2CCN(c3cccc(C(F)(F)F)c3)CC2)C1 (stereo unspecified) | . | - | - | - | - | - | .

Screens as filed in PubChem.
